# In the library only some 3.3% were active in any assay of this set; here they are far more common.
# FAK blocker = blocks human focal adhesion kinase activity. Q05397. biochemical FAK kinase activity assay. inhibition, %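 (tested at 7 µM)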. 97,000 compounds, 0.84% hits. AID 727;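 further: 0% = DMSO and 100% = reference compound high control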
# Smad3 FoxH1 inh = blocks human Smad3 binding to FoxH1 peptide | inhibition, % at 25 µM | 88,000 compounds, 0.29% hits | AID 630 | TR-FRET Smad3/Dy647-FoxH1 peptide binding, europium anti-His;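 active means compounds that reduce the energy-transfer binding signal between the protein and its labelled peptide by more than half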;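 further: 0% = Smad3 plus labelled peptide maximal FRET and 100% = peptide-only background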
# ERb coact inh = ER-beta (human) coactivator binding inhibition | 86,000 compounds, 1.3% hits | TR-FRET ER-beta LBD / SRC1-Cy5 peptide binding; receptor agonist-loaded with 1 µM estradiol | inhibition, % at 25.6 µM | AID 633 | Q92731;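 active means compounds whose percent inhibition of the receptor-coactivator binding signal exceeds about 50% in the single-dose screen, limit read from the data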;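 further: 0% = receptor plus peptide wells without compound and 100% = peptide-only wells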
# ERa SRC1 pot = ER-alpha (human) coactivator binding potentiation | P03372 | TR-FRET ERalpha-LBD/SRC-Cy5 coactivator binding, 2 h; 100 = basal binding, no effect | coactivator binding (% of control), % at 25.6 µM | 86,000 compounds, 1.3% hits | AID 639; in the data active means activity above about 200%;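 further: binding measured in presence of low estradiol as agonist stimulus; 0% = peptide alone without receptor and 100% = receptor with peptide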
# ERa coact inh = ER-alpha (human) coactivator binding inhibition; TR-FRET ER-alpha LBD / SRC-1 peptide, estradiol-bound; P03372; inhibition, % at 25.6 µM; 86,000 compounds, 1.7% hits; in the data active means inhibition above about 50%;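 further: 0% = receptor plus peptide control and 100% = peptide only without receptor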
# FAK inh confirm = FAK (human) inhibition confirmed. shares compounds with FAK blocker. FAK kinase biochemical inhibition assay. inhibition, % at 7 µM. 750 compounds, 28% hits. AID 794
# * hit, by the source's call; nt = no result shown; [ ] = another dose, or the depositor's remark. Unless noted, no stated cut-off is given here; in the data, active means inhibition above about 19%; inactive means the rest.
SMILES,FAK blocker,Smad3 FoxH1 inh,ERb coact inh,ERa SRC1 pot,ERa coact inh,others
C=CCOc1ccc(/C=C/C(C)=N\O)cc1,19.8*,0.9,-47.1,144.1,-38.6,FAK inh confirm=5.3
CN(C)/C=C1\C(=O)c2ccc(N(C)C)nc2CC1c1ccccc1 (stereo not given),nt,5.3,7.1,108.8,-1.1,
CCn1c(=O)c(C(=O)Nc2nc3ccccc3[nH]2)c(O)c2ccccc21,23.5*,nt,nt,nt,nt,FAK inh confirm=20.9*
Clc1ccc(Br)cc1-c1nc(-c2ccncc2)no1,27.8*,9.2,26.6,246.3*[fluorescence artefact?],34.5,FAK inh confirm=6.3
CCOC(=O)c1ccc(NC(=O)COc2ccc(-n3cnnn3)cc2)cc1,9.7,5.2,81.6*[fluorescence artefact?],14.4,90.6*[fluorescence artefact?],
CCN(CC)CCn1c2ccccc2c2cnc(N)c(C#N)c21,39.9*,-3.6,-15.4,106.3,-1.9,FAK inh confirm=18.4
O=C(Oc1ccc2c(c1)OCO2)c1cc2c(s1)CCC2,23.9*,0.1,83.3*,11.2,92.5*[fluorescence artefact?],FAK inh confirm=2.9
O=C1Cc2ccccc2C(=O)N1CCc1ccccc1,39.8*,nt,nt,nt,nt,FAK inh confirm=37.0*
COc1ccc(C(=O)Nc2nc3ccc4nc(C)sc4c3s2)cc1,27.0*,4.3,40.7,109.3,45.9,FAK inh confirm=37.8*
CCN1CCN(c2cc(C)c3cc(NC(=O)c4cncc(Br)c4)ccc3n2)CC1,26.3*,2.4,32.5,80.6,-9.9,FAK inh confirm=12.3
COc1ccc2c(c1)CN([C@H](C)[C@@H]1CC[C@@H]3[C@H]4CC[C@H]5C[C@@H](O)CC[C@]5(C)[C@@H]4CC[C@]31C)CO2,nt,30.9,nt,nt,nt,
Cc1ccc(NC(=O)CSc2nc3ccccc3c3nc(CCc4c(C)n[nH]c4C)nn23)cc1F,21.1*,44.2,26.0,142.0,53.6*[fluorescence artefact?],FAK inh confirm=11.5
O=C(O)C[C@H]1OCC=C2C[N+]3([O-])CC[C@@]45c6ccccc6N[C@@H]4[C@@H]1[C@@H]2C[C@H]53 (stereo not given in full),nt,0.6,nt,nt,nt,
O[C@H]([C@H](O)[C@@H](O)c1nc2ccccc2[nH]1)[C@@H](O)c1nc2ccccc2[nH]1,nt,26.8,nt,nt,nt,
Nc1cc(N)cc(-c2nc3ccccc3o2)c1,nt,1.6,-0.5,120.4,-6.4,
C/C(O)=c1/ccc2cccc3nc(C)nc1c23,24.1*,1.2,0.9,95.5,-3.6,FAK inh confirm=6.6
N=C(N)SCc1cc(Cl)cc(Cl)c1O,nt,9.9,nt,nt,nt,
Cc1cc(OCC(=O)Nc2ccc(N3CCN(C(=O)c4ccco4)CC3)cc2)cc(C)c1Cl,69.3*,nt,nt,nt,nt,FAK inh confirm=22.3*
CCn1c(CSCc2ccc(F)cc2)nnc1SCC(=O)N1CCN(c2ccccc2)CC1,0.9,nt,nt,nt,nt,
COc1ccc2[nH]c(=O)c(CN(Cc3nnnn3Cc3ccco3)C3CCCCC3)cc2c1,1.4,19.1,28.4,72.9,32.5,
COc1ccc(-c2nnc(Nc3nc4c(OC)cccc4s3)o2)cc1,55.9*,2.7,73.2*[fluorescence artefact?],96.2,77.4*[fluorescence artefact?],FAK inh confirm=26.7*
CSc1nc(SCC(=O)NC(c2ccccc2)c2ccccc2)c2c3c(sc2n1)CN(C)CC3,24.0*,-15.0,22.7,157.1,44.1,FAK inh confirm=1.1
Nc1nc2nc3c(nc2c(=O)[nH]1)CN(c1ccc(C(=O)O)cc1)C3=O,nt,15.0,nt,nt,nt,
O=C(c1ccc(CS(=O)(=O)c2cccc(C(F)(F)F)c2)o1)N1CCN(c2ccccn2)CC1,-3.2,-2.9,-2.6,96.0,-0.8,
Cc1cc(N2CCC(C)CC2)nc2cccc(O)c12,-2.3,1.0,-3.1,550.2*[fluorescence artefact?],-11.4,
SMILES,FAK blocker,Smad3 FoxH1 inh,ERb coact inh,ERa SRC1 pot,ERa coact inh,others
Cc1ccc(-c2nnn(CC(=O)Nc3ccc(S(=O)(=O)N4CCC(C)CC4)cc3)n2)cc1,10.1,7.0,21.9,107.3,44.2,
CCOC(=O)N1CCC2(CC1)C(C#N)=C(N)Oc1n[nH]c(CSc3ccc(C)cc3)c12,22.2*,-5.0,-4.6,51.6,8.2,FAK inh confirm=13.9
CCOC(=O)c1c(C)[nH]c(O)c1C=Nc1ccccc1,34.0*,nt,nt,nt,nt,FAK inh confirm=16.1
COc1ccccc1CNC(=O)COC(=O)c1cc(-c2ccco2)nc2ccccc12,44.5*,nt,nt,nt,nt,FAK inh confirm=23.6*
O=C(CSc1nnc(-c2cccs2)n1-c1ccccc1)Nc1ccccc1,-150.1,-218.1,11.5,969.5*[fluorescence artefact?],-31.1,
COc1cccc(-c2nc(-c3ccccc3)no2)c1,0.0,16.5,-14.1,96.9,7.8,
COC(=O)c1ccccc1NC(=O)CSc1nc(NC(=O)c2ccccc2)c2c(C)c(C)oc2n1,-5.9,-5.5,0.5,184.8,-1.1,
CCCCN1CSC(=S)N(Cc2ccccc2)C1,nt,41.1,nt,nt,nt,
COc1ccc(CN(C#N)c2nc(SC)nc(N(C)C)n2)cc1,6.5,8.7,16.0,119.2,-10.5,
O=c1c(-c2nc3ccccc3o2)c2oc3ccccc3n2c2ccccc12,23.6*,nt,nt,nt,nt,FAK inh confirm=-0.5
